Assay in all cases: DAPPL (digital affinity profiling via proximity ligation, sequencing); 10 mM Tris-HCl pH 7.5, 50 mM NaCl, 1 mM DTT, 4% glycerol, room temperature, 30 min; GST-TFs on glutathione beads, 16-mer random dsDNA library, 0.1% formaldehyde crosslink after washing; high values mean tight binding
Conditions in all cases: protein: recombinant; tags: N-terminal GST; dsDNA, one strand shown

Test [1] has as its target T1, FLI1 (Homo sapiens, UniProt Q01543 1-452).
T1 sequence: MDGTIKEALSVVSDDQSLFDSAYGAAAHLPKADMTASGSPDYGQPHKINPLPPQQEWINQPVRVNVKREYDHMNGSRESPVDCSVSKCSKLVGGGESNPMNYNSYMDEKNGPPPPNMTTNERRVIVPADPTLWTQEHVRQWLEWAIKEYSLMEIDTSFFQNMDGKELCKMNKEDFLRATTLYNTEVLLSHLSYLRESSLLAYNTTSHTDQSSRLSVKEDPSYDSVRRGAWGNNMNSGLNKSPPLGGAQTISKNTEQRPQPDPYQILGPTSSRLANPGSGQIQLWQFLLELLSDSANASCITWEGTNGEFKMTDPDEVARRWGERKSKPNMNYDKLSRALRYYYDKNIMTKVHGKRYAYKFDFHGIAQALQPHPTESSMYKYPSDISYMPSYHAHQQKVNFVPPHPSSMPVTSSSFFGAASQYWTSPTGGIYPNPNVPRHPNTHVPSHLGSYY
The method in brief: (§1)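 The binding signal reported is, for every hexamer, its read frequency for a factor over its read frequency for the tag-only sample. Reads came from pools of yeast-expressed, GST-fused human transcription factors on glutathione beads, barcoded with DNA and mixed with that sample, which were incubated with 200 nmole of a random double-stranded 16-mer DNA library in Tris/NaCl/DTT/glycerol buffer at room temperature for 30 min. After washing, the pools were crosslinked with 0.1% formaldehyde, proximity-ligated with BsaI/T4 ligase for 1 h at 37 °C, PCR-amplified and sequenced on an Illumina NextSeq500.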

Test [2] concerns the target T2, ELK1 (Homo sapiens, UniProt P19419 1-428).
T2 sequence: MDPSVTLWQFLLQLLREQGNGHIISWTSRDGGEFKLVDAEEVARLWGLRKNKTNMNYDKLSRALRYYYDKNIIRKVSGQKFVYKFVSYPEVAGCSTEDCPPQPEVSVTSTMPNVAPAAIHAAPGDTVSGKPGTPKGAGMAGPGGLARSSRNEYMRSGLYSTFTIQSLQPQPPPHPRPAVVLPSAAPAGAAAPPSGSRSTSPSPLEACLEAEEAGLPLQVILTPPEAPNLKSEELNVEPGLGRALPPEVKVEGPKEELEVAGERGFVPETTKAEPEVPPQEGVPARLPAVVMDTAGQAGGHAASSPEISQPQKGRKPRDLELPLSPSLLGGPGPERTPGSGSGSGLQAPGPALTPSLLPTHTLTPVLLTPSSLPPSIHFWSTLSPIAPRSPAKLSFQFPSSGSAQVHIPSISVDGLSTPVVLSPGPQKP
The method in brief:
as §1

The target in test [3] is T3, GABPA (Homo sapiens, UniProt Q06546 1-454).
T3 sequence: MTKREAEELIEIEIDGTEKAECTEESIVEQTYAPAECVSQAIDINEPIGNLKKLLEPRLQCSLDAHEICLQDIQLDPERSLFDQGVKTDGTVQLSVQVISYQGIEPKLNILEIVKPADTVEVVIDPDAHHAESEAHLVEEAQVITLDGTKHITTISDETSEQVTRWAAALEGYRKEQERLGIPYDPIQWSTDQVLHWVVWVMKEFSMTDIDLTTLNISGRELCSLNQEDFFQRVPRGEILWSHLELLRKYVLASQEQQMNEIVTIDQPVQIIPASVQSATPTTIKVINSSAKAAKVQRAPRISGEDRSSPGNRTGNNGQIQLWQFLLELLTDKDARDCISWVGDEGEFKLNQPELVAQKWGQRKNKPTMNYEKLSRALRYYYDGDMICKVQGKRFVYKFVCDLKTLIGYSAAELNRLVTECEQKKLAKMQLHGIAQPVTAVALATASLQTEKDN
The method in brief:
as §1

The target in test [4] is T4, ERG (Homo sapiens, UniProt P11308 1-479).
T4 sequence: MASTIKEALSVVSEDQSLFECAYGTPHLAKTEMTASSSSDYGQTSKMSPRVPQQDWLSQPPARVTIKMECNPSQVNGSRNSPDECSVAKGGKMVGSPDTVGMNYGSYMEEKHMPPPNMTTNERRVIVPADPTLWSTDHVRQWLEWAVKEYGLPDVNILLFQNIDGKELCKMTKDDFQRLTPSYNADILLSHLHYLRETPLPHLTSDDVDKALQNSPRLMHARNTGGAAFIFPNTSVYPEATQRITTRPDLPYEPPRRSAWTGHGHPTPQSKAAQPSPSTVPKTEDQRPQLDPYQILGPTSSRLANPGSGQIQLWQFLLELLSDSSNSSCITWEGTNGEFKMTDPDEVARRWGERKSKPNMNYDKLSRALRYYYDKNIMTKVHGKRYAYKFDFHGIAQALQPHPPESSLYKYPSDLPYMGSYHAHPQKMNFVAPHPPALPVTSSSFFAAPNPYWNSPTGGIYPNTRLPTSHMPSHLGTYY
The method, boiled down: as §1

Test [5] deals with ELF1 (Homo sapiens, UniProt P32519 1-619). The method in brief: as §1
The target of test [6] is SPI1 (Homo sapiens, UniProt P17947 1-270). The method, boiled down: as §1
The target of test [7] is SPIB (Homo sapiens, UniProt Q01892 1-262). The method in brief: as §1
The target of test [8] is T5, ELK3 (Homo sapiens, UniProt P41970 1-407).
T5 sequence: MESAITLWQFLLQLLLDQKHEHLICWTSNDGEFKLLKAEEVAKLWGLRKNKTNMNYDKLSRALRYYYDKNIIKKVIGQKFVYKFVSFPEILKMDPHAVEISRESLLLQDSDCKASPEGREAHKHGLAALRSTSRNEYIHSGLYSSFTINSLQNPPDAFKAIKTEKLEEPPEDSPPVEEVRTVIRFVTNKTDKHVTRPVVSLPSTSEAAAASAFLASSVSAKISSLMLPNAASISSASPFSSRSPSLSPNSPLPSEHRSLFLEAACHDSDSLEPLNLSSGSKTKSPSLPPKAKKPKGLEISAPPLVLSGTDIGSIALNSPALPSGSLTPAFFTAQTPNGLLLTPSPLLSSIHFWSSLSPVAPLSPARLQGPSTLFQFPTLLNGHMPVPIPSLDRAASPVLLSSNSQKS
The method in brief:
as §1

In test [9] the target is T6, FEV (Homo sapiens, UniProt Q99581 1-238).
T6 sequence: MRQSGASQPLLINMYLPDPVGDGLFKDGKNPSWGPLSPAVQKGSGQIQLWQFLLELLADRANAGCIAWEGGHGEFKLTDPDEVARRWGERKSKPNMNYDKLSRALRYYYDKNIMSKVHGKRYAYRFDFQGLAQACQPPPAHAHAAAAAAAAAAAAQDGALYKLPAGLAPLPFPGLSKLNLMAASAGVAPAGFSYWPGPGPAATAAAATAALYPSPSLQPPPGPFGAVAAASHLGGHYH
The method, boiled down:
as §1

The target of test [10] is ETV5 (Homo sapiens, UniProt P41161 1-510). The method in brief:
as §1

In test [11] the target is T7, SPIC (Homo sapiens, UniProt Q8N5J4 1-248).
T7 sequence: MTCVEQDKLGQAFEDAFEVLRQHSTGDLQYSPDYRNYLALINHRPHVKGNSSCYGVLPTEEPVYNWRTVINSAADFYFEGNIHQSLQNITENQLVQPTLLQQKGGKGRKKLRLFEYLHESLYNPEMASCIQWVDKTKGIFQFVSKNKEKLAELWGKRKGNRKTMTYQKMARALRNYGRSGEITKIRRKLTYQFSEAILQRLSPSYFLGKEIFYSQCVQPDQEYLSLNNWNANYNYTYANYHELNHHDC
The method in brief:
as §1

The target of test [12] is ELF4 (Homo sapiens, UniProt Q99607 1-663). The method, boiled down: as §1
Test [13] deals with T8, ELK4 (Homo sapiens, UniProt P28324-2 1-405).
T8 sequence: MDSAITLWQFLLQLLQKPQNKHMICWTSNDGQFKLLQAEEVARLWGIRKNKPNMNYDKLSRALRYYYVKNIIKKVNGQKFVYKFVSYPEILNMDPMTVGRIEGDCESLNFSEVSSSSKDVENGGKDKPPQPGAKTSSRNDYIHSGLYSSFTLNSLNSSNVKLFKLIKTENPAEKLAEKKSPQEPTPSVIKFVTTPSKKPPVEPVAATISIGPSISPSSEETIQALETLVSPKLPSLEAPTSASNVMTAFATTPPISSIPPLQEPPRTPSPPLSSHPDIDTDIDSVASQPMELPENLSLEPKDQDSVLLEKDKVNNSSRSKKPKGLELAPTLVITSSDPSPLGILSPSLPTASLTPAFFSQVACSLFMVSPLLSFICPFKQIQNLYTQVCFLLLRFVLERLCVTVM
The method in brief: as §1

The target of test [14] is T9, ETV2 (Homo sapiens, UniProt O00321 1-342).
T9 sequence: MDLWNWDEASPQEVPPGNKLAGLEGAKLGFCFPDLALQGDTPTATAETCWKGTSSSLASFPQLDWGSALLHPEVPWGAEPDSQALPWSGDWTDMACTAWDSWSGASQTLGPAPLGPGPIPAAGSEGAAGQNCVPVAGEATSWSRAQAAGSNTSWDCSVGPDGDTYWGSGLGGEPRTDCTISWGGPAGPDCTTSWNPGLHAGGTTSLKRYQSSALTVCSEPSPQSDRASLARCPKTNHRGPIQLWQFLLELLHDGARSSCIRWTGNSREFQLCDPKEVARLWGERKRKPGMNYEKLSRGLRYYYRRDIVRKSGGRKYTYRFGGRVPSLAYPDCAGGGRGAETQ
The method in brief:
as §1

Test [15] has as its target T10, ELF3 (Homo sapiens, UniProt P78545 1-371).
T10 sequence: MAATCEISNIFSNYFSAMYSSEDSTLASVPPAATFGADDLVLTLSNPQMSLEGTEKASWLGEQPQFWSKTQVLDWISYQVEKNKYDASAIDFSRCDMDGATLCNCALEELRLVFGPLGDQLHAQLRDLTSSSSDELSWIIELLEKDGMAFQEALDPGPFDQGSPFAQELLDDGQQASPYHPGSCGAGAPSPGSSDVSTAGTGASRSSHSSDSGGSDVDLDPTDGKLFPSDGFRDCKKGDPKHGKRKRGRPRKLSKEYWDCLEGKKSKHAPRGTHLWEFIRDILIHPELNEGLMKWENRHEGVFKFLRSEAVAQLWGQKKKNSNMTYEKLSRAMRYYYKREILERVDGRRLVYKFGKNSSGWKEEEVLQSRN
The method, boiled down: as §1

Test [16] has as its target CRX (Homo sapiens, UniProt O43186 1-299). The method, boiled down:
as §1

For test [17], the target named is ETV1 (Homo sapiens, UniProt P50549 1-477). The method in brief:
as §1

CRX, sequence (O43186 whole entry): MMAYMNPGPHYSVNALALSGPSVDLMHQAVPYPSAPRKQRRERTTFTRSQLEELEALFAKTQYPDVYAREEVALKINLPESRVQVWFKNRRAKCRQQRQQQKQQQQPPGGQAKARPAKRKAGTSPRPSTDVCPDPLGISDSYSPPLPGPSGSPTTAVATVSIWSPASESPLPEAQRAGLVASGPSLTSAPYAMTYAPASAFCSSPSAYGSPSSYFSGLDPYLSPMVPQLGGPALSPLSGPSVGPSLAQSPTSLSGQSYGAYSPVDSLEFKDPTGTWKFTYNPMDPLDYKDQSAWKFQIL
ELF4, sequence (Q99607 whole entry): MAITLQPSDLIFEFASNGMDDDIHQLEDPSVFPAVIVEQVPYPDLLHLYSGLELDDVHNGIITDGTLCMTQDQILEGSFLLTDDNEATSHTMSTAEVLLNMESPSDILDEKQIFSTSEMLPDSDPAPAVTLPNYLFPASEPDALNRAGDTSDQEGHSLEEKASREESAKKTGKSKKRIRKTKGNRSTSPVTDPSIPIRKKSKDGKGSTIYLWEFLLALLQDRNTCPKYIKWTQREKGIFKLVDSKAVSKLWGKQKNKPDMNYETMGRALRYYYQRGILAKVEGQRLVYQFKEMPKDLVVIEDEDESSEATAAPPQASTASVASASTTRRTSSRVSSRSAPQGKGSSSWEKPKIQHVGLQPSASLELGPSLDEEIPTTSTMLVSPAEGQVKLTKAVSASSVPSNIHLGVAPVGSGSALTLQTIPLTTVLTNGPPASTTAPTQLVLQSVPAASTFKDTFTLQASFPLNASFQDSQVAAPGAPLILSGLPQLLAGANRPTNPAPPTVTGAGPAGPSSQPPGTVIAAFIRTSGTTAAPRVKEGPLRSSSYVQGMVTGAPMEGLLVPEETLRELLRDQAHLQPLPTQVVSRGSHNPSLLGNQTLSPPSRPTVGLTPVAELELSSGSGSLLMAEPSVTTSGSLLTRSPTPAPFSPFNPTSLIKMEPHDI
ETV5, sequence (P41161 whole entry): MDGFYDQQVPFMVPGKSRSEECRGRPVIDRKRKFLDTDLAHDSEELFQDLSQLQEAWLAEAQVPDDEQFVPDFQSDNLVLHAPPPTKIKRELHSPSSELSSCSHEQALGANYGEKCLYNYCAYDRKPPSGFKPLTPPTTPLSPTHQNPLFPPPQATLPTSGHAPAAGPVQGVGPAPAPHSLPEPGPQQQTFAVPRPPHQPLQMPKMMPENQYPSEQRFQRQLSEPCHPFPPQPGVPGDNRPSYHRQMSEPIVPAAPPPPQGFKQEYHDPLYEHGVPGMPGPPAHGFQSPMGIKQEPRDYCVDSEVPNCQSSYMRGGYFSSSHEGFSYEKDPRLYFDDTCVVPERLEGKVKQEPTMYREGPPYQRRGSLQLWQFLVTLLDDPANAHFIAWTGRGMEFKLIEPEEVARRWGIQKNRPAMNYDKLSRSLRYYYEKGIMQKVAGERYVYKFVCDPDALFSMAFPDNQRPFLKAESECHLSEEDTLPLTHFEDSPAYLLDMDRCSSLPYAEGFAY
ETV1, sequence (P50549 whole entry): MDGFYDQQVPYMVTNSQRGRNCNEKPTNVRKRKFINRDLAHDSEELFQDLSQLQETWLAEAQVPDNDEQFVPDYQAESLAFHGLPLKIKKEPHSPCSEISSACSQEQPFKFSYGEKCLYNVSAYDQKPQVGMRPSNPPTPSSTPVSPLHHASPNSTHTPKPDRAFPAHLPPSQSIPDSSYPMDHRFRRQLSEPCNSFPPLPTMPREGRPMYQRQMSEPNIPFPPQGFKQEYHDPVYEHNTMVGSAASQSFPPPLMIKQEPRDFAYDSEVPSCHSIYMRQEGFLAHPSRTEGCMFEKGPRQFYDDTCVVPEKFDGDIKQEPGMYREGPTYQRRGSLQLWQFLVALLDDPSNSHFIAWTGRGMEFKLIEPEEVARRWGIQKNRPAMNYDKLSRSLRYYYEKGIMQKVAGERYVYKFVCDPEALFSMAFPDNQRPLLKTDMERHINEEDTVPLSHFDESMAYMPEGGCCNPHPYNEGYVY
SPIB, sequence (Q01892 whole entry): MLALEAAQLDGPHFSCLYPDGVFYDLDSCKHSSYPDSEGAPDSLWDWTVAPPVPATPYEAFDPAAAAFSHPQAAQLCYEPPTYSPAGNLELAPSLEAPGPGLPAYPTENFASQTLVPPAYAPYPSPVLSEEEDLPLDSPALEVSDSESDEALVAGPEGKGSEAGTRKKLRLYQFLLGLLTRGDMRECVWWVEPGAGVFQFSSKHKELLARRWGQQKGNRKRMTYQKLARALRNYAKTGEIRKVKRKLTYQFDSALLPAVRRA
ELF1, sequence (P32519 whole entry): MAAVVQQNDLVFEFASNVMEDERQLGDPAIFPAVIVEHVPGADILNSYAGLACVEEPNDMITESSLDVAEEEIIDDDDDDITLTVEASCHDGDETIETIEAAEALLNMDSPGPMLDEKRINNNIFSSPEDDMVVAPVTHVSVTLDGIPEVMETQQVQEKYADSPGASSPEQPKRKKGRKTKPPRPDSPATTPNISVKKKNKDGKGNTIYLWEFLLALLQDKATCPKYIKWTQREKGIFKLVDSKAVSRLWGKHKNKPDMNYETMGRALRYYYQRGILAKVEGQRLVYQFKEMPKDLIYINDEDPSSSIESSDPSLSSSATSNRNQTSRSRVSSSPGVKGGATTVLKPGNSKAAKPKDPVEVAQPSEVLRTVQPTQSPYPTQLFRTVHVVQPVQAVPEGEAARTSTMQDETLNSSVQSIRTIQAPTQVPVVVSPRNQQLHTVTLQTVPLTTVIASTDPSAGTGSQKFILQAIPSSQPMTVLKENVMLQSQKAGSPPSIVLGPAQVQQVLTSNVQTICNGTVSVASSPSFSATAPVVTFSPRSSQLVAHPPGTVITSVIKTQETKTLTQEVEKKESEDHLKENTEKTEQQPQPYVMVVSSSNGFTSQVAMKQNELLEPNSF

For TTGCAG, the binding signal was 1.12 fold enrichment (6-mer frequency, TF over GST control) in [1]; 1.19 fold enrichment (6-mer frequency, TF over GST control) in [2]; 1.15 fold enrichment (6-mer frequency, TF over GST control) in [3]; 1.15 fold enrichment (6-mer frequency, TF over GST control) in [4]; 1.16 fold enrichment (6-mer frequency, TF over GST control) in test [5]; 1.08 fold enrichment (6-mer frequency, TF over GST control) in test [6]. The binding signal was 1.16 fold enrichment (6-mer frequency, TF over GST control) in test [7]; 1.24 fold enrichment (6-mer frequency, TF over GST control) in [8]; 1.08 fold enrichment (6-mer frequency, TF over GST control) in [9]; 1.13 fold enrichment (6-mer frequency, TF over GST control) in test [10]; 1.05 fold enrichment (6-mer frequency, TF over GST control) in test [11]; 1.09 fold enrichment (6-mer frequency, TF over GST control) in test [12]. Further, the binding signal in test [13] is 1.29 fold enrichment (6-mer frequency, TF over GST control); in [14] it was 1.17 fold enrichment (6-mer frequency, TF over GST control); in [15], 1.13 fold enrichment (6-mer frequency, TF over GST control); in [16] it was 1.1 fold enrichment (6-mer frequency, TF over GST control); in test [17], 1.07 fold enrichment (6-mer frequency, TF over GST control).

The record behind these values is paper PMC7862700, “An all-to-all approach to the identification of sequence-specific readers for epigenetic DNA modifications on cytosine”.
